These results are taken from paper PMC7862700, “An all-to-all approach to the identification of sequence-specific readers for epigenetic DNA modifications on cytosine”.

Assay in all cases: DAPPL (digital affinity profiling via proximity ligation, sequencing); 10 mM Tris-HCl pH 7.5, 50 mM NaCl, 1 mM DTT, 4% glycerol, room temperature, 30 min; GST-TFs on glutathione beads, 16-mer random dsDNA library, 0.1% formaldehyde crosslink after washing; high values mean tight binding
The target in assay [1] is T1, FLI1 (Homo sapiens, UniProt Q01543 1-452).
T1 sequence: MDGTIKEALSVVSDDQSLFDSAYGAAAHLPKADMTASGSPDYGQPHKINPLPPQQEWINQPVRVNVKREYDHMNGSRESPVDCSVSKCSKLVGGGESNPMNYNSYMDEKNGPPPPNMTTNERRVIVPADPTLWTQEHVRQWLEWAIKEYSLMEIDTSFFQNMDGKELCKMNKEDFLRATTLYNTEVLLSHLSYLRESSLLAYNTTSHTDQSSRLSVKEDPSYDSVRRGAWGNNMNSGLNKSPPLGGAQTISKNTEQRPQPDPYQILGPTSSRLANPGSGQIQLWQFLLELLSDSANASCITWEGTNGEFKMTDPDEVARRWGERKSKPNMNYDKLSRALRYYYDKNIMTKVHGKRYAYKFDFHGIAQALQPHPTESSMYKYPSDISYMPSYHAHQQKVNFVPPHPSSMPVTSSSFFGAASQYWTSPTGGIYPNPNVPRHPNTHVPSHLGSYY
The settings on record: protein: recombinant; tags: N-terminal GST; dsDNA, one strand shown. In short, it runs like this:
(§1)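 Beads coated with glutathione captured GST-fused human transcription factors that had been expressed in yeast, and the factors were then given DNA barcodes and pooled with a tag-only sample. The pools were incubated with 200 nmole of a random double-stranded 16-mer DNA library in Tris/NaCl/DTT/glycerol buffer for 30 min at room temperature, washed, crosslinked with 0.1% formaldehyde and proximity-ligated with BsaI/T4 ligase at 37 °C for 1 h. PCR amplification and Illumina NextSeq500 sequencing came last. Binding signal is each hexamer's read frequency for a factor divided by its frequency for the tag-only sample.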

The target in assay [2] is T2, ELK1 (Homo sapiens, UniProt P19419 1-428).
T2 sequence: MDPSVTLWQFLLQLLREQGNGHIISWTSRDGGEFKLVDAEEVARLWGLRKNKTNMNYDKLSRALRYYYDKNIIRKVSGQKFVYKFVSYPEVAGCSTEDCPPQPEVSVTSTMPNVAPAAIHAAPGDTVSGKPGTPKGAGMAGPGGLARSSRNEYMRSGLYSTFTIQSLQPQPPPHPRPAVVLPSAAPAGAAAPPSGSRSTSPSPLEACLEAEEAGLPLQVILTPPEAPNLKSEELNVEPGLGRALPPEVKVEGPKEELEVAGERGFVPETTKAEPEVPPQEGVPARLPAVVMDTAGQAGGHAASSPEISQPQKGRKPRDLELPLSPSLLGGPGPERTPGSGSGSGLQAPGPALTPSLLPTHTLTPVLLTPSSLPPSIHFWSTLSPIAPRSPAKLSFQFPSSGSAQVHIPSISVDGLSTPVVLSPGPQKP
The note with it: protein: recombinant; tags: N-terminal GST; dsDNA, one strand shown. The gist of the method:
as §1

Assay [3] has as its target T3, GABPA (Homo sapiens, UniProt Q06546 1-454).
T3 sequence: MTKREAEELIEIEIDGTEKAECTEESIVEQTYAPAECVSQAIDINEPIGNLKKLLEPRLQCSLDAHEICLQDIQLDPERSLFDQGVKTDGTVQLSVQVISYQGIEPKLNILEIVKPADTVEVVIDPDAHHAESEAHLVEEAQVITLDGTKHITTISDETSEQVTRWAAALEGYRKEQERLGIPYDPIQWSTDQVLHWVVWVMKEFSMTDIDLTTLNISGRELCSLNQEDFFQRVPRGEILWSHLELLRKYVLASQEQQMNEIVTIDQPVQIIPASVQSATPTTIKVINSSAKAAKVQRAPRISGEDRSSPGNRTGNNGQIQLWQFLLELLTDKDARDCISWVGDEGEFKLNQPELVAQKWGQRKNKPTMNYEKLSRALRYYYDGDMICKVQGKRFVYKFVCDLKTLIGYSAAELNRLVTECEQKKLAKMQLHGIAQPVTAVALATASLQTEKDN
The settings on record: protein: recombinant; tags: N-terminal GST; dsDNA, one strand shown. The gist of the method: as §1

Assay [4] addresses T4, ERG (Homo sapiens, UniProt P11308 1-479).
T4 sequence: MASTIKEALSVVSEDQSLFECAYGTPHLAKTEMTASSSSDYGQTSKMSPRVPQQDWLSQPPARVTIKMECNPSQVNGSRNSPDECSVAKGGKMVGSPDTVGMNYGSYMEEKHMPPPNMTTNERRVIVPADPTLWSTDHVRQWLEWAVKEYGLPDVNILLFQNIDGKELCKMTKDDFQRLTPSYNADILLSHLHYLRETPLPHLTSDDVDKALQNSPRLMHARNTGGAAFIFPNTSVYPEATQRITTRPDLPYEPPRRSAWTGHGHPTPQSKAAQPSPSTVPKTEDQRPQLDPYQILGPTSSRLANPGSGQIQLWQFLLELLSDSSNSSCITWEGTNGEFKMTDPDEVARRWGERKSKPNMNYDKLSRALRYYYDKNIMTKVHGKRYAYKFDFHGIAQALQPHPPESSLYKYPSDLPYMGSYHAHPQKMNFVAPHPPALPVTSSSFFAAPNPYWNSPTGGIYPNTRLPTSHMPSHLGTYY
The note with it: protein: recombinant; tags: N-terminal GST; dsDNA, one strand shown. The gist of the method:
as §1

Assay [5] deals with ELF1 (Homo sapiens, UniProt P32519 1-619). The settings on record: protein: recombinant; tags: N-terminal GST; dsDNA, one strand shown. In short, it runs like this:
as §1

Assay [6] concerns the target T5, EHF (Homo sapiens, UniProt Q9NZC4 1-300).
T5 sequence: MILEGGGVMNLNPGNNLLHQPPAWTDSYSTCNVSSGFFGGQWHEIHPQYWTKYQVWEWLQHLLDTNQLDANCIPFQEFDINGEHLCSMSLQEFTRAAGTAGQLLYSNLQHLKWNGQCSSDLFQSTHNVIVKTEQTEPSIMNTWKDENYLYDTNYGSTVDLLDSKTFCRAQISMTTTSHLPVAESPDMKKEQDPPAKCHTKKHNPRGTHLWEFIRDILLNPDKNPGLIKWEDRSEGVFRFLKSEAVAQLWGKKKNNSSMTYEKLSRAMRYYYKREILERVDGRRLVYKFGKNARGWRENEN
The settings on record: protein: recombinant; tags: N-terminal GST; dsDNA, one strand shown. In short, it runs like this:
as §1

The target of assay [7] is SPI1 (Homo sapiens, UniProt P17947 1-270). The settings on record: protein: recombinant; tags: N-terminal GST; dsDNA, one strand shown. In short, it runs like this: as §1
Assay [8] deals with SPIB (Homo sapiens, UniProt Q01892 1-262). The note with it: protein: recombinant; tags: N-terminal GST; dsDNA, one strand shown. The gist of the method: as §1
SPIB, sequence (Q01892 whole entry): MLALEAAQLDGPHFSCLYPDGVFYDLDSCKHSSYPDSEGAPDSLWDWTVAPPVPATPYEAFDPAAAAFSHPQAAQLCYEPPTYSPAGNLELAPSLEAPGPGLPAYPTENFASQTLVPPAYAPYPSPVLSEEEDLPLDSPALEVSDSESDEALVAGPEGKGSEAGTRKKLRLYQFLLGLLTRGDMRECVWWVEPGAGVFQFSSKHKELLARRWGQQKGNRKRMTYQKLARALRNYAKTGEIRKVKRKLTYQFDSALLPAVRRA
The target of assay [9] is T6, ELK3 (Homo sapiens, UniProt P41970 1-407).
T6 sequence: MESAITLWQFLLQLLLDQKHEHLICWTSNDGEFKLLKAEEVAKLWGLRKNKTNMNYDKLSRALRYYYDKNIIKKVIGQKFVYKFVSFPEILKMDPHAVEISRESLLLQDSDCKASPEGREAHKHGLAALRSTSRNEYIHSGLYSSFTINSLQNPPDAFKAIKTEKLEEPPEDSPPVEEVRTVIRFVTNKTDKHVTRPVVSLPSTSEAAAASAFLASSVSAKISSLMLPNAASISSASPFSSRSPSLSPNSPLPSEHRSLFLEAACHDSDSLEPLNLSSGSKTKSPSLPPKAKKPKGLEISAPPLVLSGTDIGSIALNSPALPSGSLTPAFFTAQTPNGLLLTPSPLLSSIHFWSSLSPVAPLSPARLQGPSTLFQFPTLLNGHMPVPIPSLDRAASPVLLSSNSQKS
The note with it: protein: recombinant; tags: N-terminal GST; dsDNA, one strand shown. The gist of the method: as §1

Assay [10] concerns the target T7, FEV (Homo sapiens, UniProt Q99581 1-238).
T7 sequence: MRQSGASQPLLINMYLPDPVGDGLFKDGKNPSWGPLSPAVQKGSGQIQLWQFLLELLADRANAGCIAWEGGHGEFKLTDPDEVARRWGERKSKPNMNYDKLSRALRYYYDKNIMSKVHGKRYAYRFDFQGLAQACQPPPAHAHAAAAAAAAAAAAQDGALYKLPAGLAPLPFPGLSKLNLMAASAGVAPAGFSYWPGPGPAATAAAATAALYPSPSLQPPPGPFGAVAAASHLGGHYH
The note with it: protein: recombinant; tags: N-terminal GST; dsDNA, one strand shown. In short, it runs like this:
as §1

In assay [11] the target is ETV5 (Homo sapiens, UniProt P41161 1-510). The settings on record: protein: recombinant; tags: N-terminal GST; dsDNA, one strand shown. The gist of the method: as §1
ETV5, sequence (P41161 whole entry): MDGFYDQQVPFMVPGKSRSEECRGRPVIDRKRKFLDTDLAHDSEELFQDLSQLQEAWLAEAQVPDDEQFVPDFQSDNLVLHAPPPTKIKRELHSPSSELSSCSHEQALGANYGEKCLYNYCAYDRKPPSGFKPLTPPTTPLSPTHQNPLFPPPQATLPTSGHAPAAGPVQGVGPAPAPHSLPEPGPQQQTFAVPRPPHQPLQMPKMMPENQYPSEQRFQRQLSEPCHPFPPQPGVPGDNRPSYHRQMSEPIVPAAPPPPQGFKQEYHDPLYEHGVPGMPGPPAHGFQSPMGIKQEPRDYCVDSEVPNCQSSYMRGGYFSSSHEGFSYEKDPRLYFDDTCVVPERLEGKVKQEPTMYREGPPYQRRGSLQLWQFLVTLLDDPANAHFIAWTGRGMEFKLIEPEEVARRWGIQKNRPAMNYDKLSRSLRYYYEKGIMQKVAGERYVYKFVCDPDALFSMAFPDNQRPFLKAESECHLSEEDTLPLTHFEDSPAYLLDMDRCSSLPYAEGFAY
Assay [12] deals with HSF1 (Homo sapiens, UniProt Q00613 1-529). The note with it: protein: recombinant; tags: N-terminal GST; chain copies: 3; dsDNA, one strand shown. In short, it runs like this: as §1
HSF1, sequence (Q00613 whole entry): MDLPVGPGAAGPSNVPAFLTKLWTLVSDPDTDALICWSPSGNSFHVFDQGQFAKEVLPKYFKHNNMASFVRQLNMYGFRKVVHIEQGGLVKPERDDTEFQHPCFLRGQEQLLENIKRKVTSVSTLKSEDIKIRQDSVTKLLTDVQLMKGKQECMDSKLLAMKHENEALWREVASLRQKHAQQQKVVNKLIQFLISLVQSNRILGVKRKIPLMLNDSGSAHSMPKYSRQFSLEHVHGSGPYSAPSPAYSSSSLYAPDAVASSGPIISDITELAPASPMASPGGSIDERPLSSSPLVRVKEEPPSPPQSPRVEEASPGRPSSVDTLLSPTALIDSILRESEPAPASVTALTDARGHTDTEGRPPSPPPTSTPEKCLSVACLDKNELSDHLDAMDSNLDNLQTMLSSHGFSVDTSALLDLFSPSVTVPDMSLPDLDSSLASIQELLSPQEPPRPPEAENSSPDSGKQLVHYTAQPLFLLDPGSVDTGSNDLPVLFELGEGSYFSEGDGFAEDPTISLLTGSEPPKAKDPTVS
Assay [13] deals with T8, SPIC (Homo sapiens, UniProt Q8N5J4 1-248).
T8 sequence: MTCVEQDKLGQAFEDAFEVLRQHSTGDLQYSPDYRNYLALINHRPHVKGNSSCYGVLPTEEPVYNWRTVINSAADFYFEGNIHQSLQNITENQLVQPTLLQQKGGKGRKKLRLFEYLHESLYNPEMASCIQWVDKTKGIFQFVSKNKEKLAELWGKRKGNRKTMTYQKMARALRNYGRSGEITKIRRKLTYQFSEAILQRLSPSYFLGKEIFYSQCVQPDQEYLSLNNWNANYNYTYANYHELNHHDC
The note with it: protein: recombinant; tags: N-terminal GST; dsDNA, one strand shown. The gist of the method: as §1

The target in assay [14] is ELF4 (Homo sapiens, UniProt Q99607 1-663). The settings on record: protein: recombinant; tags: N-terminal GST; dsDNA, one strand shown. In short, it runs like this:
as §1

Assay [15] addresses T9, ELK4 (Homo sapiens, UniProt P28324-2 1-405).
T9 sequence: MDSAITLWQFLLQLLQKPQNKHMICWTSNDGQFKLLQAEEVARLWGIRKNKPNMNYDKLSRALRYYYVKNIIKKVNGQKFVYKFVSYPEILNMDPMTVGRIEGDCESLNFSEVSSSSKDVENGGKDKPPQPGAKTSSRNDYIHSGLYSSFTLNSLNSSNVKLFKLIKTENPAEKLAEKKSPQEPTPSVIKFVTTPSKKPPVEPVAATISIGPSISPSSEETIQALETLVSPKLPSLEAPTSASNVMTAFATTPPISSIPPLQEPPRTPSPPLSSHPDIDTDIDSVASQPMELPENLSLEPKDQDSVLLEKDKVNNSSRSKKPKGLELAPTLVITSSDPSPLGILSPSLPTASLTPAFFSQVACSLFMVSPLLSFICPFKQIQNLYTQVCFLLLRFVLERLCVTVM
The settings on record: protein: recombinant; tags: N-terminal GST; dsDNA, one strand shown. In short, it runs like this: as §1

Assay [16] concerns the target T10, ETV2 (Homo sapiens, UniProt O00321 1-342).
T10 sequence: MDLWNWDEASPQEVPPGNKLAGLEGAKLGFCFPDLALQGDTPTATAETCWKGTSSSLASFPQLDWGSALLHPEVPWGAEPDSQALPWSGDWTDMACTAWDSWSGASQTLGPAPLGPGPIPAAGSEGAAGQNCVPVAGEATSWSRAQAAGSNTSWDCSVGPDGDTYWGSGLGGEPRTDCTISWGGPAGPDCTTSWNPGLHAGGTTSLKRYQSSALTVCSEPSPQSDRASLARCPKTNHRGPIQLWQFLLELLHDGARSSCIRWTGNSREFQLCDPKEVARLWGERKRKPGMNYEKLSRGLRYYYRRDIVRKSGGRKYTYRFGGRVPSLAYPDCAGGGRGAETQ
The note with it: protein: recombinant; tags: N-terminal GST; dsDNA, one strand shown. In short, it runs like this: as §1

Assay [17] has as its target T11, ELF3 (Homo sapiens, UniProt P78545 1-371).
T11 sequence: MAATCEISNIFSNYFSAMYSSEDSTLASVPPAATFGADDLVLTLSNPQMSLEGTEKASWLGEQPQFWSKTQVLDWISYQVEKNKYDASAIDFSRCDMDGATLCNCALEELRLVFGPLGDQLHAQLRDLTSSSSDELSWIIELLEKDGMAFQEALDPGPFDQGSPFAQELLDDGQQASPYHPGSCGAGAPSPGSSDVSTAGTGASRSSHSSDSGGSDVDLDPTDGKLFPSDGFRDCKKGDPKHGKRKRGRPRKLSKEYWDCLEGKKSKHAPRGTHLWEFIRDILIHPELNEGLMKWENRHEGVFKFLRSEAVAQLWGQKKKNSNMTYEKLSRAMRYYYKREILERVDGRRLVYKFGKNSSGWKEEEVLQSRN
The note with it: protein: recombinant; tags: N-terminal GST; dsDNA, one strand shown. In short, it runs like this:
as §1

The target of assay [18] is CRX (Homo sapiens, UniProt O43186 1-299). The note with it: protein: recombinant; tags: N-terminal GST; dsDNA, one strand shown. The gist of the method: as §1
CRX, sequence (O43186 whole entry): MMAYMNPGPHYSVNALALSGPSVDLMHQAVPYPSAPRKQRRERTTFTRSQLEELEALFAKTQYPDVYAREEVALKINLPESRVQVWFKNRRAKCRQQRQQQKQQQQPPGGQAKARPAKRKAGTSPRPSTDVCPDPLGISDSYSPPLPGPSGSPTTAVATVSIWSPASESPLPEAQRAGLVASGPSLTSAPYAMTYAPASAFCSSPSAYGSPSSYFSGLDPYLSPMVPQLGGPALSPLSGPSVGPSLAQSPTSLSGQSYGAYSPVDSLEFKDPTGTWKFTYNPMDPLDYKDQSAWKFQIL
The target of assay [19] is ETV1 (Homo sapiens, UniProt P50549 1-477). The settings on record: protein: recombinant; tags: N-terminal GST; dsDNA, one strand shown. The gist of the method: as §1
ETV1, sequence (P50549 whole entry): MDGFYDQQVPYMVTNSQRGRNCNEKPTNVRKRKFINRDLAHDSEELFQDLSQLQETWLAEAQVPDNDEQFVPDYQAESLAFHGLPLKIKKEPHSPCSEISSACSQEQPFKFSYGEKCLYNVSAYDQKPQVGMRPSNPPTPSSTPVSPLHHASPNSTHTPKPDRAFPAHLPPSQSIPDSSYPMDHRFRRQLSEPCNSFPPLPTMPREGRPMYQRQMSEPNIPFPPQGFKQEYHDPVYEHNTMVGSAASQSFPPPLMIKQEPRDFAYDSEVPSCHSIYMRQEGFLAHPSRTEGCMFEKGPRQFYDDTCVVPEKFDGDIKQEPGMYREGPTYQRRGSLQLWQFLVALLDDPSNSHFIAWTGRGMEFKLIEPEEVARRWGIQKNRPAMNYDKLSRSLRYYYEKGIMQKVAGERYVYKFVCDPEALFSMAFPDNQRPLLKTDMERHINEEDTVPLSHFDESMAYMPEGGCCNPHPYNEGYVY

ELF4, sequence (Q99607 whole entry): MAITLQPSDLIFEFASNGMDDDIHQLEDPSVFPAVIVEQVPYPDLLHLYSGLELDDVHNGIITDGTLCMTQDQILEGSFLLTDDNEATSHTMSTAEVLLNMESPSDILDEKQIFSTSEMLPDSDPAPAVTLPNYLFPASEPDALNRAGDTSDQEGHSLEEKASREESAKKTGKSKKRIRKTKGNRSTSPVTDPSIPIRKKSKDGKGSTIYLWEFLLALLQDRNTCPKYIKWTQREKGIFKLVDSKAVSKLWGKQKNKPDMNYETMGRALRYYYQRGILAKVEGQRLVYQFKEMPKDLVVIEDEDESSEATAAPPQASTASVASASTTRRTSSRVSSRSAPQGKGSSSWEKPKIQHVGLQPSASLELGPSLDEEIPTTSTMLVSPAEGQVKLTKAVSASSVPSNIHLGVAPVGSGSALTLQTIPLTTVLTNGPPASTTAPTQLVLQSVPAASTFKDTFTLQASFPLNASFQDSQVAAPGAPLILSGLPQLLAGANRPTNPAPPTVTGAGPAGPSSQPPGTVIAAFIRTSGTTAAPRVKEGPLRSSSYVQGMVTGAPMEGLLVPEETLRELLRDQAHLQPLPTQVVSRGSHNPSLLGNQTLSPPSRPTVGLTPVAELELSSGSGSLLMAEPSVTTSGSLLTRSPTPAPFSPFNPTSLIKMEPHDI
ELF1, sequence (P32519 whole entry): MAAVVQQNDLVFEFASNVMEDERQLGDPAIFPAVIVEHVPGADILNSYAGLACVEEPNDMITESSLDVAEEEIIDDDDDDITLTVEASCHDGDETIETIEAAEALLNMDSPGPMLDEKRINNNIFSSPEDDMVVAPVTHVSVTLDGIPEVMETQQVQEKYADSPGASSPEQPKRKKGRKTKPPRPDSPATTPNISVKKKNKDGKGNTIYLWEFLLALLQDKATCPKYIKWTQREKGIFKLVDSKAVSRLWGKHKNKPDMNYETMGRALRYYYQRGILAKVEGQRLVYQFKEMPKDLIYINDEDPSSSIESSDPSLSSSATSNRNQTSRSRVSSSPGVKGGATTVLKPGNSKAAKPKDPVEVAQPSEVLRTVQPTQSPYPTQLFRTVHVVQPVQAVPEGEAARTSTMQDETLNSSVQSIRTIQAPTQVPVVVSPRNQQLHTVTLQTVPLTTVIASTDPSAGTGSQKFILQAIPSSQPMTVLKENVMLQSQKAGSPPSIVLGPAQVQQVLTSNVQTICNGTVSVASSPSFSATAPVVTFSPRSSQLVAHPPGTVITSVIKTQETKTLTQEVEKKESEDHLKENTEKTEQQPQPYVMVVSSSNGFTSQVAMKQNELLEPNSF

Take ATTCCC: the binding signal was 1.37 fold enrichment (6-mer frequency, TF over GST control) in assay [1]; 1.32 fold enrichment (6-mer frequency, TF over GST control) in [2]; 1.38 fold enrichment (6-mer frequency, TF over GST control) in [3]; 1.3 fold enrichment (6-mer frequency, TF over GST control) in assay [4]; 1.4 fold enrichment (6-mer frequency, TF over GST control) in assay [5]; 1.35 fold enrichment (6-mer frequency, TF over GST control) in [6]. Besides, the binding signal was 1.34 fold enrichment (6-mer frequency, TF over GST control) in [7]; 1.48 fold enrichment (6-mer frequency, TF over GST control) in assay [8]; 1.44 fold enrichment (6-mer frequency, TF over GST control) in [9]; 1.42 fold enrichment (6-mer frequency, TF over GST control) in assay [10]; 1.44 fold enrichment (6-mer frequency, TF over GST control) in assay [11]; 1.61 fold enrichment (6-mer frequency, TF over GST control) in [12]. The binding signal in assay [13] was 1.41 fold enrichment (6-mer frequency, TF over GST control); in [14], 1.47 fold enrichment (6-mer frequency, TF over GST control); in assay [15] it was 1.24 fold enrichment (6-mer frequency, TF over GST control); in assay [16], 1.42 fold enrichment (6-mer frequency, TF over GST control); in assay [17], 1.35 fold enrichment (6-mer frequency, TF over GST control); in assay [18], 1.57 fold enrichment (6-mer frequency, TF over GST control). For the same sequence, the binding signal in assay [19] was 1.4 fold enrichment (6-mer frequency, TF over GST control).
